± gives the standard deviation.
Legend:
Test in all cases: peptide microarray binding signal (635 nm), min-max normalized on array (fraction of array maximum); higher = stronger binding
Settings in all cases: peptide region: H3 112-124
[1] = target: T1, HaloTag-ATRX ADD domain (163-292)
T1 chain: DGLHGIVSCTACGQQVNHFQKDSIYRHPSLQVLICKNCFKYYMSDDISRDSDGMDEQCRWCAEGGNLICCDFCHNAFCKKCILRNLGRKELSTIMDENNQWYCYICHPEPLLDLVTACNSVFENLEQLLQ
Summary of the method: (§1)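 Arrays carried histone 13-mer peptide–cellulose conjugates printed in triplicate on nitrocellulose alongside a Cy3 tracer. After overnight blocking at 4°C, they were incubated for 1 h at 4°C with biotin-labelled HaloTag reader fusions (10 nM to 1 μM) plus streptavidin-Alexa Fluor 647, or with rabbit histone antibodies (1:10,000 to 1:2,000) plus anti-rabbit Alexa 647. Scanning on an Axon GenePix 4000B used 635 nm for signal and 532 nm for misprints. The binding signal reported is each triplicate's mean spot intensity after per-library min-max scaling.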

[2] = target: HaloTag-ING2 PHD (mouse Ing2 200-280)
Summary of the method: as §1

[3] = target: anti-H3K4me3 antibody ab8580
Summary of the method: as §1

[4] = target: anti-H3K9me3 antibody ab8898
Summary of the method: as §1

[5] = peptide modifications: H3K115me1 H3R116cit, binder concentration: 1:2,000 dilution
[6] = peptide modifications: H3K115me1 H3R116cit, binder concentration: 1:10,000 dilution
[7] = peptide modifications: H3K115me1 H3K122me2, binder concentration: 1:2,000 dilution
[8] = peptide modifications: H3K115me1 H3K122me2, binder concentration: 1:10,000 dilution
[9] = peptide modifications: H3K115me1 H3K122me1, binder concentration: 1:2,000 dilution
[10] = peptide modifications: H3K115me1 H3K122me1, binder concentration: 1:10,000 dilution
[11] = peptide modifications: H3K115ac H3R116cit, binder concentration: 1:2,000 dilution
[12] = peptide modifications: H3K115ac H3R116cit, binder concentration: 1:10,000 dilution
[13] = peptide modifications: H3K115ac H3K122ac, binder concentration: 1:2,000 dilution
[14] = peptide modifications: H3K115ac H3K122ac, binder concentration: 1:10,000 dilution

## IHAKRVTIMPKDI [H3 112-124 I H A Kme Rcit V T I M P K D I]
[1]; peptide modifications: H3K115me1 H3R116cit, binder concentration: 50 nM
  peptide microarray binding signal: 0.00947 ± 0.0002
[1]; peptide modifications: H3K115me1 H3R116cit, binder concentration: 500 nM
  peptide microarray binding signal: 0.0238 ± 0.00041
[2]; peptide modifications: H3K115me1 H3R116cit, binder concentration: 10 nM
  peptide microarray binding signal: 0.0192 ± 0.00041
[2]; peptide modifications: H3K115me1 H3R116cit, binder concentration: 100 nM
  peptide microarray binding signal: 0.037 ± 0.0012
[3]; [5]
  peptide microarray binding signal: 0.00225 ± 5.2e-05
[3]; [6]
  peptide microarray binding signal: 0.00434 ± 0.00036
[4]; [5]
  peptide microarray binding signal: 0.00249 ± 6.3e-05
[4]; [6]
  peptide microarray binding signal: 0.00248 ± 5.9e-05

## IHAKRVTIMPKDI [H3 112-124 I H A Kme R V T I M P Kme2 D I]
[1]; peptide modifications: H3K115me1 H3K122me2, binder concentration: 50 nM
  peptide microarray binding signal: 0.00423 ± 4.3e-05
[1]; peptide modifications: H3K115me1 H3K122me2, binder concentration: 500 nM
  peptide microarray binding signal: 0.00881 ± 0.00019
[2]; peptide modifications: H3K115me1 H3K122me2, binder concentration: 10 nM
  peptide microarray binding signal: 0.0148 ± 0.0012
[2]; peptide modifications: H3K115me1 H3K122me2, binder concentration: 100 nM
  peptide microarray binding signal: 0.0263 ± 0.0033
[3]; [7]
  peptide microarray binding signal: 0.0016 ± 6.6e-05
[3]; [8]
  peptide microarray binding signal: 0.001826 ± 1.7e-05
[4]; [7]
  peptide microarray binding signal: 0.00125 ± 6.5e-05
[4]; [8]
  peptide microarray binding signal: 0.00133 ± 2.3e-05

## IHAKRVTIMPKDI [H3 112-124 I H A Kme R V T I M P Kme D I]
[1]; peptide modifications: H3K115me1 H3K122me1, binder concentration: 50 nM
  peptide microarray binding signal: 0.00511 ± 9.8e-05
[1]; peptide modifications: H3K115me1 H3K122me1, binder concentration: 500 nM
  peptide microarray binding signal: 0.0109 ± 9.7e-05
[2]; peptide modifications: H3K115me1 H3K122me1, binder concentration: 10 nM
  peptide microarray binding signal: 0.0179 ± 0.0021
[2]; peptide modifications: H3K115me1 H3K122me1, binder concentration: 100 nM
  peptide microarray binding signal: 0.0298 ± 0.0035
[3]; [9]
  peptide microarray binding signal: 0.00187 ± 0.00022
[3]; [10]
  peptide microarray binding signal: 0.00234 ± 0.00015
[4]; [9]
  peptide microarray binding signal: 0.00121 ± 5.5e-05
[4]; [10]
  peptide microarray binding signal: 0.00115

## IHAKRVTIMPKDI [H3 112-124 I H A Kac Rcit V T I M P K D I]
[1]; peptide modifications: H3K115ac H3R116cit, binder concentration: 50 nM
  peptide microarray binding signal: 0.00668 ± 0.00021
[1]; peptide modifications: H3K115ac H3R116cit, binder concentration: 500 nM
  peptide microarray binding signal: 0.0105 ± 0.00017
[2]; peptide modifications: H3K115ac H3R116cit, binder concentration: 10 nM
  peptide microarray binding signal: 0.0109 ± 0.00031
[2]; peptide modifications: H3K115ac H3R116cit, binder concentration: 100 nM
  peptide microarray binding signal: 0.016 ± 0.00067
[3]; [11]
  peptide microarray binding signal: 0.00179 ± 5.5e-05
[3]; [12]
  peptide microarray binding signal: 0.00211 ± 3.4e-05
[4]; [11]
  peptide microarray binding signal: 0.00154 ± 1.8e-05
[4]; [12]
  peptide microarray binding signal: 0.00127 ± 1.3e-05

## IHAKRVTIMPKDI [H3 112-124 I H A Kac R V T I M P Kac D I]
[1]; peptide modifications: H3K115ac H3K122ac, binder concentration: 50 nM
  peptide microarray binding signal: 0.00947 ± 0.0003
[1]; peptide modifications: H3K115ac H3K122ac, binder concentration: 500 nM
  peptide microarray binding signal: 0.0259 ± 0.00095
[2]; peptide modifications: H3K115ac H3K122ac, binder concentration: 10 nM
  peptide microarray binding signal: 0.0323 ± 0.0014
[2]; peptide modifications: H3K115ac H3K122ac, binder concentration: 100 nM
  peptide microarray binding signal: 0.0605 ± 0.013
[3]; [13]
  peptide microarray binding signal: 0.00336 ± 0.0003
[3]; [14]
  peptide microarray binding signal: 0.00417 ± 0.0002
[4]; [13]
  peptide microarray binding signal: 0.00288 ± 0.00013
[4]; [14]
  peptide microarray binding signal: 0.00242 ± 9.5e-05
